Experimental data from PubChem BioAssay (NCATS).
Inconclusive results are not listed. Where a call stands in place of a potency, no number is given. Activity calls are given as the source filed them. Calls follow the shape of the dose curve; as a rule, active = well fitted inhibition curve with a large enough effect; inconclusive = small, poorly fitted or top-dose-only effect; inactive = flat fitted curve, though single readings scatter.

Test: P-glycoprotein substrates identified in KB-8-5-11 adenocarcinoma cell line, qHTS therapeutic library screen (AID 1346987); also: nearly all actives have a fitted effect of over 65% in size
Conditions: KB-8-5-11 (P-gp overexpressing) viability, CellTiter-Glo, 72 h; series mostly up to 44.5 µM
Method in brief: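 Luminescence from CellTiter-Glo, read 5 min after addition, quantified survival of KB-8-5-11 (P-gp-overexpressing) cells exposed to compounds for 72 h. AC50 was derived from concentration-response curves.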
Potency is read from the fitted curve at half-maximal effect.

| Compound | Potency |
| --- | --- |
| Cn1ncc(Cl)c1-c1cc(C(=O)N[C@H](CN)Cc2cccc(F)c2)sc1Cl | 18.4 µM (active) |
| CC(=O)N[C@@H](C=O)[C@H](O)[C@H](O)[C@@H](O)CO | inactive |
| O=P(O)(O)OC(CO)CO | inactive |
| CC(C)(C)NC(=O)[C@H]1CC[C@H]2[C@@H]3CC=C4C=C(C(=O)O)CC[C@]4(C)[C@H]3CC[C@]12C | inactive |
| CC(C)(C)c1ccc(C(=O)Nc2cc(Cl)c(Br)cc2C(=O)O)cc1 | 10.3 µM (active) |
| COc1c(CCC(=O)O)cccc1O[C@@H]1O[C@H](CO)[C@@H](O)[C@H](O)[C@H]1O | inactive |
| Cc1cc(C)c(S(=O)(=O)n2cc(C)cc2C)c(C)c1 | inactive |
| CCCCCCCCCCCCCCCC(=O)OC[C@@H](COP(=O)([O-])OCC[N+](C)(C)C)OC(=O)CCCCCCCCCCCCCCC | inactive |
| CCc1c[nH]c2ncnc(N3CC[C@](N)(CNC(=O)c4ccc(F)cc4F)C3)c12 | inactive |
| CN1CCN(c2ccc(OC(F)(F)F)c(Nc3ncc4c(n3)-c3c(c(C(N)=O)nn3CCO)CC4)c2)CC1 | 0.517 µM (active) |
| C=Cc1ccccc1 | inactive |
| Cc1cc(N2CCN(C(=O)Oc3ccc(-c4ccccc4)cn3)CC2)c2ccccc2n1 | 14.6 µM (active) |
| C=CCNC1=C2C[C@@H](C)C[C@H](OC)[C@H](O)[C@@H](C)/C=C(\C)[C@H](OC(N)=O)[C@@H](OC)/C=C\C=C(/C)C(=O)NC(=CC1=O)C2=O | 16.4 µM (active) |
| CCOC(=O)Cc1cccc(-c2cc(CCCCCCc3ccc(O[C@H]4O[C@H](COC(C)=O)[C@@H](OC(C)=O)[C@H](OC(C)=O)[C@@H]4OC(C)=O)c(-c4cccc(CC(=O)OCC)c4)c3)ccc2O[C@H]2O[C@H](COC(C)=O)[C@@H](OC(C)=O)[C@H](OC(C)=O)[C@@H]2OC(C)=O)c1 | inactive |
| C=C1C(=O)O[C@@H]2C[C@]3(C)[C@@H](CCC(C)O)[C@@H]3C[C@H]12 (stereo partly drawn) | inactive |
| O=C(Nc1nc2cc(C(F)(F)F)cc(NC3CC3)n2n1)c1cccnc1 | 2.91 µM (active) |
| CO[C@@H]1[C@@H](O[C@@H]2O[C@H](C)[C@@H](O[C@H]3C[C@@](C)(O)[C@@H](OC(=O)CC(C)C)[C@H](C)O3)[C@H](N(C)C)[C@H]2O)[C@@H](CC=O)C[C@@H](C)[C@@H](O)/C=C/C=C/C[C@@H](C)OC(=O)C[C@H]1O | inactive |

| Compound | Potency |
| --- | --- |
| c1ccc2c(CCC3CCNCC3)c[nH]c2c1 | inactive |
| CN(C)C(=O)Nc1cccc(-c2ccc(N(C)C)cc2)c1 | inactive |
| CCCC1(CCC)CCC2(CCN(CCCN(CC)CC)C2)CC1 | 2.31 µM (active) |
| NC(=O)N1CCC(CC(=O)N2CCC(C3c4ncc(Br)cc4CCc4cc(Cl)cc(Br)c43)CC2)CC1 (stereo not drawn) | 18.4 µM (active) |
| Cc1nnc(C[C@@H]2C=C(c3ccc(Cl)cc3)c3ccccc3-n3c(C)nnc32)o1 | 2.59 µM (active) |
| CC1(C)OC[C@H](NC(=O)Nc2ccc(Br)cc2Br)[C@H](c2ccccc2)O1 | inactive |
| COc1ccc2c(c1O[C@H]1CCNC1)CCC2 | inactive |
| CC1CCC(=O)CC(SCC(O)C(=O)O)CCC(=O)O1 (stereo not drawn) | inactive |
| CCC(C(C)O)n1ncn(-c2ccc(N3CCN(c4ccc(OCC5COC(Cn6cncn6)(c6ccc(F)cc6F)C5)cc4)CC3)cc2)c1=O (stereo not drawn) | 18.4 µM (active) |
| CCN(CC)c1ccc(N=Nc2ccc(S(=O)(=O)N(C)C)cc2)c(S(=O)(=O)NCC[n+]2ccccc2)c1 | inactive |
| O=C(Nc1cc(C(F)(F)F)cc(C(F)(F)F)c1)c1cnc(Cl)nc1C(F)(F)F | 16.4 µM (active) |
| CC(=O)OC1CC2(C)C(CCC(C)C23Cc2c(O)cc(CO)c(C=O)c2O3)C(C)(C)C1O (stereo not drawn) | inactive |
| CO[C@H]1C[C@H](O[C@H]2[C@H](C)O[C@@H](O[C@@H]3/C(C)=C/C[C@@H]4C[C@@H](C[C@]5(C=C[C@H](C)[C@@H](C6CCCCC6)O5)O4)OC(=O)[C@@H]4C=C(C)[C@@H](O)[C@H]5OC/C(=C\C=C\[C@@H]3C)[C@]54O)C[C@@H]2OC)O[C@@H](C)[C@@H]1O | 20.6 µM (active) |
| O=C1C(c2[nH]c3ccc(S(=O)(=O)O)cc3c2O)=Nc2ccc(S(=O)(=O)O)cc21 | inactive |
| C/C1=C/CCC2=CC(OC2=O)C(C)(C)/C=C/C1=O (stereo not drawn) | 3.26 µM (active) |
| CC(=O)O[C@@]12CO[C@@H]1C[C@H](O)[C@@]1(C)C(=O)[C@H](O)C3=C(C)[C@@H](OC(=O)[C@H](O)[C@@H](NC(=O)OC(C)(C)C)c4ccccc4)C[C@@](O)([C@@H](OC(=O)c4ccccc4)C12)C3(C)C (stereo partly drawn) | 0.126 µM (active) |
